PubChem BioAssay (EPA / NIEHS)
The source made the active and inactive calls. How the source made its calls: active means hit-call score of the fitted dose curve at least 0.9, where 1 is the maximum; inactive means score below 0.9.

Columns and labels:
Conditions in all cases: mRNA level, 48 h; actives raise or lower the signal
[1] = read-out: ABC Transporter (ABCB11), ABCB11 (gene 8647); test: LTEA_HepaRG_ABCB11: Life Technologies and Expression Analysis (LTEA) Assay for ABC Transporter (ABCB11) using HepaRG (AID 2283463)
How it was run: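 Using HepaRG cultures held in 0.5% DMSO, chemicals were tested at half-log dilutions from 100 uM for 48 h. Induction or suppression of ABCB11 mRNA, normalized to ACTB, GAPDH and POLR2A, was fitted bidirectionally against vehicle.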

[2] = read-out: ABC Transporter (ABCC2), ABCC2 (gene 1244); test: LTEA_HepaRG_ABCC2: Life Technologies and Expression Analysis (LTEA) Assay for ABC Transporter (ABCC2) using HepaRG (AID 2283464)
How it was run: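 HepaRG, 48 h post-plating; serum-free induction medium; cpd 8-pt, 100 uM top, half-log, 0.5% DMSO, duplicate, 48 h. Readout: ABCC2 mRNA by qRT-PCR, norm. ACTB/GAPDH/POLR2A. Bidirectional fit vs DMSO baseline.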

[3] = read-out: Broad substrate specificity ATP-binding cassette transporter ABCG2 (Homo sapiens) (UniProt Q9UNQ0); test: LTEA_HepaRG_ABCG2: Life Technologies and Expression Analysis (LTEA) Assay for ABC Transporter (ABCG2) using HepaRG (AID 2283465)
How it was run: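 Gene expression of ABCG2 in HepaRG liver cells is quantified by qRT-PCR following 48 h exposure across an eight-point series topping at 100 uM. Values come from bidirectional fitting relative to DMSO vehicle.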

[4] = read-out: ATP-citrate lyase (ACLY), ACLY (gene 47); test: LTEA_HepaRG_ACLY: Life Technologies and Expression Analysis (LTEA) Assay for ATP-citrate lyase (ACLY) using HepaRG (AID 2283466)
How it was run: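 ACLY expression changes in human HepaRG liver cells are quantified by qRT-PCR after 48 h exposure to test chemicals (maximum 100 uM, half-log steps). Values are fitted in both directions relative to 0.5% DMSO vehicle.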

[5] = read-out: Peroxisomal acyl-coenzyme A oxidase 1 (ACOX1) gene, ACOX1 (gene 51); test: LTEA_HepaRG_ACOX1: Life Technologies and Expression Analysis (LTEA) Assay for Peroxisomal acyl-coenzyme A oxidase 1 (ACOX1) gene using HepaRG (AID 2283467)
How it was run: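 Human HepaRG hepatic cultures, 48 h treatment with test chemicals up to 100 uM. ACOX1 expression read by qRT-PCR relative to 0.5% DMSO vehicle.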

[6] = read-out: Alkaline Phosphatase, Placental (ALPP) gene, ALPP (gene 250); test: LTEA_HepaRG_ALPP: Life Technologies and Expression Analysis (LTEA) Assay for Alkaline Phosphatase, Placental (ALPP) gene using HepaRG (AID 2283468);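 on AC50: differentiated human HepaRG liver cells in serum-free induction medium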
How it was run: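 HepaRG, 48 h plating then 48 h dosing, serum-free induction medium, 0.5% DMSO. 8 conc, half-log, max 100 uM, duplicates. Endpoint: ALPP transcript by qRT-PCR, housekeeping-normalized; gain or loss fitted vs DMSO.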

[7] = read-out: Bcl-2 (BAD) gene, BAD (gene 572); test: LTEA_HepaRG_BAD: Life Technologies and Expression Analysis (LTEA) Assay for Bcl-2 (BAD) gene using HepaRG (AID 2283469)
How it was run: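 Activity values reflect up- or down-regulation of BAD mRNA in human HepaRG hepatic cells treated 48 h in serum-free medium, with eight-point half-log dosing capped at 100 uM and 0.5% DMSO vehicle.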

[8] = read-out: Bcl-2 (BAX) gene, BAX (gene 581); test: LTEA_HepaRG_BAX: Life Technologies and Expression Analysis (LTEA) Assay for Bcl-2 (BAX) gene using HepaRG (AID 2283470)
How it was run: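 qRT-PCR read-out of BAX mRNA, normalized to three housekeeping genes, after 48 h chemical exposure of human HepaRG cells in serum-free induction medium; eight-point half-log series, top 100 uM, 0.5% DMSO vehicle; bidirectional fit versus DMSO.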

[9] = read-out: adenosine kinase (ADK) gene, ADK (gene 132); test: LTEA_HepaRG_ADK: Life Technologies and Expression Analysis (LTEA) Assay for adenosine kinase (ADK) gene using HepaRG (AID 2283471)
How it was run: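 Following 48 h exposure of HepaRG cells in 0.5% DMSO (top concentration 100 uM, duplicate wells), ADK mRNA induction or suppression was measured by qRT-PCR, normalised to ACTB/GAPDH/POLR2A, and fitted bidirectionally relative to vehicle.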

[10] = read-out: Alpha-fetoprotein (AFP) gene, AFP (gene 174); test: LTEA_HepaRG_AFP: Life Technologies and Expression Analysis (LTEA) Assay for Alpha-fetoprotein (AFP) gene using HepaRG (AID 2283472)
How it was run: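 qRT-PCR (Fluidigm TaqMan) readout of AFP transcript, normalized to three housekeeping genes, fitted bidirectionally against 0.5% DMSO baseline. HepaRG cells received chemicals for 48 h in serum-free induction medium, top concentration 100 uM, half-log steps.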

BCL2L11 (gene 10018) = test: LTEA_HepaRG_BCL2L11: Life Technologies and Expression Analysis (LTEA) Assay for Bcl-2 (BCL2L11) gene using HepaRG (AID 2283473)
How it was run: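 Read-out is BCL2L11 transcript level by qRT-PCR, normalized to three housekeeping genes and fitted bidirectionally against 0.5% DMSO vehicle. HepaRG cells received chemicals for 48 h in serum-free induction medium, 100 uM down in half-log dilutions.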

[11] = read-out: Apolipoprotein A-V (APOA5) gene, APOA5 (gene 116519); test: LTEA_HepaRG_APOA5: Life Technologies and Expression Analysis (LTEA) Assay for Apolipoprotein A-V (APOA5) gene using HepaRG (AID 2283474)
How it was run: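 Readout is APOA5 transcript level by qRT-PCR on Fluidigm dynamic arrays, normalized to three housekeeping genes. HepaRG cultures received chemicals for 48 h at up to 100 uM (half-log steps, 0.5% DMSO), with gain or loss scored relative to DMSO.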

[12] = read-out: Bcl-2 (BID) gene, BID (gene 637); test: LTEA_HepaRG_BID: Life Technologies and Expression Analysis (LTEA) Assay for Bcl-2 (BID) gene using HepaRG (AID 2283476)
How it was run: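 HepaRG, 48 h exposure, 8-pt half-log series, top 100 uM, 0.5% DMSO vehicle, duplicates. Readout: BID mRNA by TaqMan qRT-PCR; housekeeping-normalized; bidirectional curve fit vs DMSO baseline.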

Caspase-3 (Homo sapiens) = Caspase-3 (Homo sapiens) (UniProt P42574); test: LTEA_HepaRG_CASP3: Life Technologies and Expression Analysis (LTEA) Assay for cysteine-aspartic acid protease (CASP3) using HepaRG (AID 2283477)
How it was run: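 Read-out is CASP3 mRNA level by TaqMan qRT-PCR in human HepaRG cells after 48 h chemical exposure. Eight half-log concentrations topping at 100 uM were tested in 0.5% DMSO; gain or loss was fitted relative to DMSO.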

[13] = read-out: Cytochrome P450 (CYP24A1), CYP24A1 (gene 1591); test: LTEA_HepaRG_CYP24A1: Life Technologies and Expression Analysis (LTEA) Assay for Cytochrome P450 (CYP24A1) using HepaRG (AID 2283478)
How it was run: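 HepaRG, 48 h chemical exposure, 8-pt half-log CRC from 100 uM, 0.5% DMSO vehicle, duplicates. Endpoint: CYP24A1 mRNA by Fluidigm TaqMan qRT-PCR, normalized ACTB/GAPDH/POLR2A; gain/loss fit vs DMSO.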

[14] = read-out: Cytochrome P450 (CYP1A2), CYP1A2 (gene 1544); test: LTEA_HepaRG_CYP1A2: Life Technologies and Expression Analysis (LTEA) Assay for Cytochrome P450 (CYP1A2) using HepaRG (AID 2283479)
How it was run: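 CYP1A2 transcript induction or loss, quantified by Fluidigm qRT-PCR against three housekeeping genes, was fitted bidirectionally against 0.5% DMSO controls. Human HepaRG cells received eight half-log concentrations from 100 uM over 48 h.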

[15] = read-out: cysteine-aspartic acid protease (CASP8), CASP8 (gene 841); test: LTEA_HepaRG_CASP8: Life Technologies and Expression Analysis (LTEA) Assay for cysteine-aspartic acid protease (CASP8) using HepaRG (AID 2283480)
How it was run: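 Concentration-response in duplicate up to 100 uM (half-log steps, 0.5% DMSO) on differentiated HepaRG cultures for 48 h. Expression change of CASP8 mRNA is determined by TaqMan qRT-PCR with housekeeping-gene normalization.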

[16] = read-out: Cytochrome P450 (CYP2B6), CYP2B6 (gene 1555); test: LTEA_HepaRG_CYP2B6: Life Technologies and Expression Analysis (LTEA) Assay for Cytochrome P450 (CYP2B6) using HepaRG (AID 2283481)
How it was run: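 HepaRG cells plated 48 h, switched to serum-free induction medium, then dosed 48 h (8 points, half-log from 100 uM, 0.5% DMSO). RNA isolated; CYP2B6 expression measured by qRT-PCR; gain or loss fitted relative to DMSO.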

[17] = read-out: Cytochrome P450 2C19 (Homo sapiens) (UniProt P33261); test: LTEA_HepaRG_CYP2C19: Life Technologies and Expression Analysis (LTEA) Assay for CYP2C19 using HepaRG (AID 2283482)
How it was run: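 Transcript levels of CYP2C19 were quantified by qRT-PCR after HepaRG cells were treated for 48 hours with test chemicals up to 100 uM (eight half-log concentrations, 0.5% DMSO vehicle). Gain or loss of signal was fitted relative to DMSO.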

[18] = read-out: Apoptosis regulator Bcl-2 (Homo sapiens) (UniProt P10415); test: LTEA_HepaRG_BCL2: Life Technologies and Expression Analysis (LTEA) Assay for Bcl-2 gene using HepaRG (AID 2283475);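 further: BCL2 transcript by TaqMan qRT-PCR normalised to ACTB GAPDH and POLR2A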
How it was run: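 qRT-PCR read-out (Fluidigm TaqMan) of BCL2 transcript, normalised to three housekeeping genes, after 48 h chemical exposure of HepaRG cells; 8-point half-log series, top 100 uM, 0.5% DMSO vehicle. Gain or loss of signal fitted relative to DMSO baseline.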

Measured: AC50

Chain of Broad substrate specificity ATP-binding cassette transporter ABCG2 (Homo sapiens) (Q9UNQ0 whole entry, looked up): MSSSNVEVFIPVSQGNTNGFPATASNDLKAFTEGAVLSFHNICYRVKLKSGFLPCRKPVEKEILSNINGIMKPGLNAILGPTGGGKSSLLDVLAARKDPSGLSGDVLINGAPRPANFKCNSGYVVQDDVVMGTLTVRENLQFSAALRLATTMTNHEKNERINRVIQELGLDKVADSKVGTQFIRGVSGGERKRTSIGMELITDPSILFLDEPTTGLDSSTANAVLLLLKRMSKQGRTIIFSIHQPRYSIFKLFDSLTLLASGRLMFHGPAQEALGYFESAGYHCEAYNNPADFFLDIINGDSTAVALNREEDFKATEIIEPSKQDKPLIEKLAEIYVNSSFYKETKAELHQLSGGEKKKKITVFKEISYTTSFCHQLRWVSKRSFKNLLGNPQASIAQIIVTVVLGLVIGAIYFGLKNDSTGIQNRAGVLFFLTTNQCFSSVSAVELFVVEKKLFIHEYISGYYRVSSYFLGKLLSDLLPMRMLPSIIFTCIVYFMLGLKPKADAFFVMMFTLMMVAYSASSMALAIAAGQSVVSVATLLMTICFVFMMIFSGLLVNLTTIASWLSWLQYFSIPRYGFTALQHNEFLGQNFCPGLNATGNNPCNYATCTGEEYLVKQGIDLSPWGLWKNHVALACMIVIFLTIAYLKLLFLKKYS
Chain of Caspase-3 (Homo sapiens) (P42574 whole entry, looked up): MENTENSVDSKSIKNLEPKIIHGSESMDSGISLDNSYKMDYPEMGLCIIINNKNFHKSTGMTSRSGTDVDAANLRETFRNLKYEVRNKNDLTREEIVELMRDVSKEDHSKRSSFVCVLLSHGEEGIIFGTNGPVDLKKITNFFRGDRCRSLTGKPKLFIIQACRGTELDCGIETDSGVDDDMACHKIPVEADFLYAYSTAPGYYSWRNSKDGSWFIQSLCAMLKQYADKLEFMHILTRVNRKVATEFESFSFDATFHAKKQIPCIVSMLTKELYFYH
Chain of Apoptosis regulator Bcl-2 (Homo sapiens) (P10415 whole entry, looked up): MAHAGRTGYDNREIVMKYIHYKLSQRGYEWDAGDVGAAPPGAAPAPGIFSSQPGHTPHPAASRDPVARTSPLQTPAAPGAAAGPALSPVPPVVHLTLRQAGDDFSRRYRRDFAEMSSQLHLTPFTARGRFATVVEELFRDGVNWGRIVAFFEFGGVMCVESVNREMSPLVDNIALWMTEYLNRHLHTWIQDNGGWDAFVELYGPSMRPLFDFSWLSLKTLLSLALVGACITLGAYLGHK
Chain of Cytochrome P450 2C19 (Homo sapiens) (P33261 whole entry, looked up): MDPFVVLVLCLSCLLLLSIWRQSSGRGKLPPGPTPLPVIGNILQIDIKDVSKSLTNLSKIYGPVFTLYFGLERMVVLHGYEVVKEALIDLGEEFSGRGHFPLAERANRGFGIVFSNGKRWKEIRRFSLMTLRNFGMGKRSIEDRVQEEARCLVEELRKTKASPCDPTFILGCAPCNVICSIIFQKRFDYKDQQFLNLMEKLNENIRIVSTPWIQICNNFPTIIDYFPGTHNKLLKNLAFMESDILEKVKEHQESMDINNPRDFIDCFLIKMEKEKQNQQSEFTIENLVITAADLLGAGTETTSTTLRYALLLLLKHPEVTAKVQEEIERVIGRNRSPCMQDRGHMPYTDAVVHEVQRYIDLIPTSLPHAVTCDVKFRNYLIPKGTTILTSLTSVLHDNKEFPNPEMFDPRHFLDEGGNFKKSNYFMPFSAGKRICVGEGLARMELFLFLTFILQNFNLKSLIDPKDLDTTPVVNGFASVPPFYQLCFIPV

CSC1=N[C@@](C)(c2ccccc2)C(=O)N1Nc1ccccc1
inactive: [4] | [7] | [8] | [9] | [12] | Caspase-3 (Homo sapiens) | [13] | [15]
active: [1] 31.4 µM | [2] 83.6 µM | [3] 13.2 µM | [5] 27.3 µM | [6] 13.3 µM | [10] 35.2 µM | BCL2L11 (gene 10018) 12.6 µM | [11] 33.8 µM | [14] 25.4 µM | [16] 30.8 µM | [17] 38.1 µM

N#CSCSC#N
active: [1] 50 µM | [6] 12.5 µM | [8] 50 µM | [10] 80.2 µM | BCL2L11 (gene 10018) 78.8 µM | [16] 92.3 µM
not listed: [17] | [18]
inactive: all other assays above

CC(C1CC1)C(O)(Cn1cncn1)c1ccc(Cl)cc1 (configuration not stated)
active: [4] 31.7 µM | [10] 20.5 µM | [16] 1.06 µM | [17] 12.8 µM
not listed: [6]
inactive: all other assays above

Cc1nn(-c2cc(NS(C)(=O)=O)c(Cl)cc2Cl)c(=O)n1C(F)F
active: [2] 13.6 µM | [16] 11.8 µM
not listed: [1] | [17]
inactive: all other assays above

CCCCN(CC)c1c([N+](=O)[O-])cc(C(F)(F)F)cc1[N+](=O)[O-]
active: [14] 35.8 µM | [16] 32 µM
not listed: [17] | [18]
inactive: all other assays above
